# In PubChem BioAssay (EPA / NIEHS):
# Active and inactive are the calls of the source. Rule for the calls: active = hit-call score of the fitted dose curve at least 0.9, where 1 is the maximum; inactive = score below 0.9.
# How the values were obtained:
# [1] = ATG_GRE_CIS: Attagene CIS-FACTORIAL HepG2 Assay for human Glucocorticoid Response Elements (GRE) (AID 2282947); conditions: HepG2 GRE cis-reporter, Attagene multiplex mRNA; actives raise or lower the signal
# How it was run: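 Fluorescence intensity of reporter-specific cDNA fragments, separated by capillary electrophoresis, provides the signal. Constructs carry cis-regulating promoters in transiently transfected HepG2 liver cells; 24 h incubation; fitting is bidirectional against DMSO.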
# [2] = ATG_ISRE_CIS: Attagene CIS-FACTORIAL HepG2 Assay for human Interferon Regulatory Factor 1 (IRF1) binding to an Interferon-Stimulated Response Element (ISRE) (AID 2282948); conditions: HepG2 ISRE cis-reporter (Attagene), mRNA transcription readout; actives raise or lower the signal
# How it was run: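 Endogenous transcription factor activity read as reporter transcript abundance via RT-PCR and capillary electrophoresis. HepG2 cells transiently transfected, 24 h chemical exposure. Gain or loss fitted against DMSO baseline.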
# [3] = ATG_M_32_CIS: Attagene CIS-FACTORIAL HepG2 Assay for M32 Transcription Factor (Internal Marker) (AID 2282949); conditions: HepG2 Attagene cis-factorial M32 reporter, mRNA; actives raise or lower the signal;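 note: background control marker of the multiplexed CIS panel rather than a real target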
# How it was run: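 HepG2 human liver cells transiently transfected with cis-promoter-driven multiple reporter transcription units, dosed 24 h. Reporter mRNA quantified by RT-PCR, FAM-labelled primer extension, HpaI digest and capillary electrophoresis; bidirectional fit versus DMSO baseline.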
# [4] = ATG_M_06_CIS: Attagene CIS-FACTORIAL HepG2 Assay for M06 Transcription Factor (Internal Marker) (AID 2282950); conditions: HepG2 Attagene CIS-FACTORIAL M06 internal marker reporter; actives raise or lower the signal
# How it was run: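 HepG2 liver cells, 24 h exposure. Reporter transcripts from transfected cis-element constructs quantified by RT-PCR/capillary electrophoresis fluorescence. Bidirectional curve fit against DMSO.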
# [5] = target: Hypoxia-inducible factor 1-alpha (Homo sapiens) (UniProt Q16665); assay: ATG_HIF1a_CIS: Attagene CIS-FACTORIAL HepG2 Assay for human Hypoxia Inducible Factor 1 (HIF1A) (AID 2282951); conditions: HepG2 Attagene cis-factorial HIF1a reporter transcription; actives raise or lower the signal
# Chain of Hypoxia-inducible factor 1-alpha (Homo sapiens) (Q16665 whole entry, looked up): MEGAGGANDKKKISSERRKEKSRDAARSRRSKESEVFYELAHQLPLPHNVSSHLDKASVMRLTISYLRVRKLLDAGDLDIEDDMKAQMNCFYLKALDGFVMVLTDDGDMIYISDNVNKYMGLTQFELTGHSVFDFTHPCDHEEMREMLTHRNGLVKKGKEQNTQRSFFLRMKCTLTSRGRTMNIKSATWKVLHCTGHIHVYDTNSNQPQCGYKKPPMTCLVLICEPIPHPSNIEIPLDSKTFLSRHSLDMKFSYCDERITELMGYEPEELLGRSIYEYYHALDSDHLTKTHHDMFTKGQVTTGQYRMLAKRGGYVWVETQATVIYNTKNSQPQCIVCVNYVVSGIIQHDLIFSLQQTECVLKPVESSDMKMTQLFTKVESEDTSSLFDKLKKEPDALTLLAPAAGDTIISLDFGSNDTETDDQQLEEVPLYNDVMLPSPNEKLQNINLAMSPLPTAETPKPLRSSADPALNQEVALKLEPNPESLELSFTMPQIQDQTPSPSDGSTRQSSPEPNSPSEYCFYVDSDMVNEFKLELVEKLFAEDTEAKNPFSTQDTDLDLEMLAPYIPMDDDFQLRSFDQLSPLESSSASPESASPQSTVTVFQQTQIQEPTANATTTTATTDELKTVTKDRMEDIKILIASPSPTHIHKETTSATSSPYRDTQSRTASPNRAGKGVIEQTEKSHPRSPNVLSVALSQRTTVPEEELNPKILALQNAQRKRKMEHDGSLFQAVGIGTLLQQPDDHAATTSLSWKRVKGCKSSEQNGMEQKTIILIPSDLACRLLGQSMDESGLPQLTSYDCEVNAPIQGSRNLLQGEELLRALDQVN
# How it was run: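 Endogenous-TF cis reporter readout, human HepG2 cells, 24 h incubation; mRNA detected via RT-PCR and capillary electrophoresis fluorescence; DMSO-normalised bidirectional fitting.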
# [6] = target: Hepatocyte nuclear factor 6 (Homo sapiens) (UniProt Q9UBC0); assay: ATG_HNF6_CIS: Attagene CIS-FACTORIAL HepG2 Assay for human Hepatocyte Nuclear Factor 6 (HNF6) (AID 2282952); conditions: HepG2 Attagene cis-factorial HNF6 reporter transcription; actives raise or lower the signal
# Chain of Hepatocyte nuclear factor 6 (Homo sapiens) (Q9UBC0 whole entry, looked up, the tested form may be a part): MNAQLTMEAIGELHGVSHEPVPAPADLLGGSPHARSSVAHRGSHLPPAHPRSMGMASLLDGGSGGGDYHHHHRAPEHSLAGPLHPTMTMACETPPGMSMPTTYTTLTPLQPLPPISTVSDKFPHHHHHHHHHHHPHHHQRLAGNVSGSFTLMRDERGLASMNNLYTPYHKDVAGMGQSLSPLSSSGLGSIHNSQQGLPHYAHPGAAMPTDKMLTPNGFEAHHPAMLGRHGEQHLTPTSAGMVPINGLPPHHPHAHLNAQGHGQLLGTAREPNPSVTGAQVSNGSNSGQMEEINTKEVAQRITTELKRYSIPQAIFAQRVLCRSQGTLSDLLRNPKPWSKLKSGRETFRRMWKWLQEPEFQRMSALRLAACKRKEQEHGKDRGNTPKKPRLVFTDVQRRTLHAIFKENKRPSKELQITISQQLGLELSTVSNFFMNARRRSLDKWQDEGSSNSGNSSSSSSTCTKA
# How it was run: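 Using cis-element reporters in HepG2 liver cells, the assay tracks endogenous factor-driven transcription 24 h post-dosing. Signal comes from 6-FAM-labelled, HpaI-digested RT-PCR fragments, with gain or loss scored against DMSO.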
# [7] = ATG_MRE_CIS: Attagene CIS-FACTORIAL HepG2 Assay for human Metal Responsive Element (MRE) (AID 2282954); conditions: HepG2 MRE cis-reporter transcription, Attagene multiplex; actives raise or lower the signal
# How it was run: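 Measured here is mRNA induction from an MRE cis-element reporter in HepG2 after 24 h, quantified by fluorescence of labelled RT-PCR products on capillary electrophoresis; gain- and loss-of-signal fits use DMSO as baseline.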
# [8] = target: Paired box protein Pax-6 (Homo sapiens) (UniProt P26367); assay: ATG_Pax6_CIS: Attagene CIS-FACTORIAL HepG2 Assay for human Paired Box 6 (PAX6) (AID 2282956); conditions: HepG2 CIS-FACTORIAL PAX6 reporter transcription, RNA readout; actives raise or lower the signal
# Chain of Paired box protein Pax-6 (Homo sapiens) (P26367 whole entry, looked up): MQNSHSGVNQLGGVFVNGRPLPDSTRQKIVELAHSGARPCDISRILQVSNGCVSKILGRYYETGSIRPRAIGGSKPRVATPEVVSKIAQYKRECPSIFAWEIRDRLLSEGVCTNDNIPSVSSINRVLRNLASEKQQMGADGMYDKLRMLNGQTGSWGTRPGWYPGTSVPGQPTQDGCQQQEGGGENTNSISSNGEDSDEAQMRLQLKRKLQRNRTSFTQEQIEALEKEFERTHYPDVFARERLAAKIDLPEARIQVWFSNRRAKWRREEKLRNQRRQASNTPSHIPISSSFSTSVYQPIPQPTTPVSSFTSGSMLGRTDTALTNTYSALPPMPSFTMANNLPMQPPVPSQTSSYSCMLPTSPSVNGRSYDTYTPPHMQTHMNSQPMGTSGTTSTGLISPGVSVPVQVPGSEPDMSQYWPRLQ
# How it was run: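 Read-out is reporter transcript level, measured by RT-PCR with fluorescent primer extension and capillary electrophoresis after 24 h dosing of transfected HepG2 cells. Activity in either direction fitted relative to DMSO control.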
# [9] = ATG_PXRE_CIS: Attagene CIS-FACTORIAL HepG2 Assay for human Pregnane X Receptor Element (PXRE) (AID 2282957); conditions: HepG2 Attagene CIS-FACTORIAL PXRE reporter, mRNA; actives raise or lower the signal
# How it was run: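 Using HepG2 transfected with multiple reporter transcription units, endogenous factor-driven transcription was scored as reporter mRNA after 24 h exposure.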
# [10] = ATG_PPRE_CIS: Attagene CIS-FACTORIAL HepG2 Assay for human Peroxisome Proliferator-activated Response Element (PPRE) (AID 2282958); conditions: HepG2 PPRE cis-element reporter, Attagene transcription factor profiling; actives raise or lower the signal
# How it was run: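 After human HepG2 hepatoma cells were transiently transfected with cis-promoter reporter constructs, they were exposed to test chemicals for 24 hours. Reporter RNA was then reverse-transcribed, PCR-amplified, FAM-labeled, HpaI-digested and quantified by capillary electrophoresis.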
# [11] = ATG_RORE_CIS: Attagene CIS-FACTORIAL HepG2 Assay for human RAR-related Orphan Receptor Element (RORE) (AID 2282959); conditions: HepG2 Attagene cis-factorial RORE reporter, mRNA; actives raise or lower the signal
# How it was run: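 Measured here: transcript induction of a cis-regulated reporter in HepG2 cells transiently transfected via FuGene 6. After 24 h, RNA was processed by RT-PCR and fluorescent capillary electrophoresis; DMSO defined baseline activity.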
# [12] = ATG_Sox_CIS: Attagene CIS-FACTORIAL HepG2 Assay for human SRY-box transcription factor (SOX) (AID 2282960); conditions: HepG2 Attagene cis-factorial SOX reporter, mRNA; actives raise or lower the signal
# How it was run: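 Using transiently transfected HepG2 cells, reporter transcription driven by cis elements was assessed 24 h after dosing. Signal was fluorescence of capillary-separated RT-PCR products, with DMSO defining baseline activity.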
# [13] = target: Transcription factor Sp1 (Homo sapiens) (UniProt P08047); assay: ATG_Sp1_CIS: Attagene CIS-FACTORIAL HepG2 Assay for human Specificity Protein 1 (Sp1) (AID 2282961); conditions: HepG2 Sp1 cis-reporter transcription, actives raise or lower the signal
# Chain of Transcription factor Sp1 (Homo sapiens) (P08047 whole entry, looked up): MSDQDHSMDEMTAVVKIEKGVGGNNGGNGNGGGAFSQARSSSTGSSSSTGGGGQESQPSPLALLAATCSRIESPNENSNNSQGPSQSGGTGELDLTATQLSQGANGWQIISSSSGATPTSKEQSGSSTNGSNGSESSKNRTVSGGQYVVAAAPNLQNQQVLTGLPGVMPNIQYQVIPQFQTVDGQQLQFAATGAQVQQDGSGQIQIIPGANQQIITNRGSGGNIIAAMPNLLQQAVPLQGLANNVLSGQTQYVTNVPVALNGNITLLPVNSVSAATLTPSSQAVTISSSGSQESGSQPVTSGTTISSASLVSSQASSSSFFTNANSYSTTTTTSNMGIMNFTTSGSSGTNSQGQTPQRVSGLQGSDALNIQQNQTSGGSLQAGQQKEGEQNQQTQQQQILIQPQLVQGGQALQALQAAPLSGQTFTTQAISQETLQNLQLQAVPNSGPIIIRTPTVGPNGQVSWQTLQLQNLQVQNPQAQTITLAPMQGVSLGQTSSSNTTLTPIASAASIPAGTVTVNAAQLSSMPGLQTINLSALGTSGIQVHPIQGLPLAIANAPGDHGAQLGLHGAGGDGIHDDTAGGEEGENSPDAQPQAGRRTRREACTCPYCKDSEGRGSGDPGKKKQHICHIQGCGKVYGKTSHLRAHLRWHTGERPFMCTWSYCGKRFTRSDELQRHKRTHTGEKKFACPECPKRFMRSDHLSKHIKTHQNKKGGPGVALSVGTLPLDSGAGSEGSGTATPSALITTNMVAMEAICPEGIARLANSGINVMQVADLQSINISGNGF
# How it was run: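 After transient transfection of HepG2 cells with cis-promoter reporter units and 24 h chemical treatment, reporter transcripts were quantified by RT-PCR and capillary electrophoresis fluorescence. Gain- and loss-of-signal fitted against DMSO.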
# [14] = target: Signal transducer and activator of transcription 3 (Homo sapiens) (UniProt P40763); assay: ATG_STAT3_CIS: Attagene CIS-FACTORIAL HepG2 Assay for human Signal Transducer and Activator of Transcription 3 (STAT3) (AID 2282963); conditions: HepG2, Attagene cis-factorial STAT3 reporter transcription; actives raise or lower the signal
# Chain of Signal transducer and activator of transcription 3 (Homo sapiens) (P40763 whole entry, looked up, the tested form may be a part): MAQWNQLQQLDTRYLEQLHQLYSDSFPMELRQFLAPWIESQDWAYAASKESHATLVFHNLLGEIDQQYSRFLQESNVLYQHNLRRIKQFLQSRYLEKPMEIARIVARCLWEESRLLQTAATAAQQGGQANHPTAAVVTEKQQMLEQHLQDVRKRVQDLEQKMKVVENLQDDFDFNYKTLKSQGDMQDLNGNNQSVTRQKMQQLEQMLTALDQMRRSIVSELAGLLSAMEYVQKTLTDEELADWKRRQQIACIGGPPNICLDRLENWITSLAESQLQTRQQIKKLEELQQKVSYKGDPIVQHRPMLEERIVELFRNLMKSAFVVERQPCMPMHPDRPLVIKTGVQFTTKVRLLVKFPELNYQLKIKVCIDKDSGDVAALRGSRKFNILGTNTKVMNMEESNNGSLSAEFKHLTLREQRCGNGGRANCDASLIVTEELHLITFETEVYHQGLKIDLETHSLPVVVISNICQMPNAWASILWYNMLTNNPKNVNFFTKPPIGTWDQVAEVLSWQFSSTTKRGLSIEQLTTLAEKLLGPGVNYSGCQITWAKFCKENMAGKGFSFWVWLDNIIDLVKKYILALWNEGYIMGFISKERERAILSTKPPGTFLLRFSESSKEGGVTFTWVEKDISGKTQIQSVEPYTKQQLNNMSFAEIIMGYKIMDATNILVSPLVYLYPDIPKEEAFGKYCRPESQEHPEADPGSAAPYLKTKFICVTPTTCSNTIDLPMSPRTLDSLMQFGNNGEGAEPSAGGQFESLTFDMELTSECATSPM
# How it was run: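 Fluorescence intensity of 6-FAM-labelled reporter fragments, separated by capillary electrophoresis after RT-PCR, gave the signal. Cells were HepG2 transfected with cis-element reporter units and treated 24 h; fitting was bidirectional relative to DMSO.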
# [15] = ATG_TA_CIS: Attagene CIS-FACTORIAL HepG2 Assay for human TA Basal Promoter (AID 2282964); conditions: HepG2 Attagene CIS-factorial TA basal promoter reporter; actives raise or lower the signal
# How it was run: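 Fluorescence from labelled RT-PCR reporter fragments, separated by capillary electrophoresis, gives the signal. Cells: HepG2 transiently carrying multiple reporter units, 24 h chemical dosing. Gain or loss relative to DMSO.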
# [16] = ATG_TCF_b_cat_CIS: Attagene CIS-FACTORIAL HepG2 Assay for human T-Cell-Factor with beta-catenin (TCF/b-cat) (AID 2282965); conditions: HepG2 TCF/beta-catenin cis-reporter transcription, actives raise or lower the signal
# How it was run: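 HepG2, transient MRTU transfection, cis-element-driven reporters (endogenous TFs). 24 h compound exposure. Readout: reporter mRNA by RT-PCR + 6-FAM primer extension, HpaI digest, capillary electrophoresis. Gain/loss fit vs DMSO baseline.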
# [17] = target: Heat shock factor protein 1 (Homo sapiens) (UniProt Q00613); assay: ATG_HSE_CIS: Attagene CIS-FACTORIAL HepG2 Assay for human Heat Shock Transcription Factor 1 (HSE) (AID 2282953); conditions: HepG2 HSE cis-reporter, Attagene RNA transcription; actives raise or lower the signal
# Chain of Heat shock factor protein 1 (Homo sapiens) (Q00613 whole entry, looked up, the tested form may be a part): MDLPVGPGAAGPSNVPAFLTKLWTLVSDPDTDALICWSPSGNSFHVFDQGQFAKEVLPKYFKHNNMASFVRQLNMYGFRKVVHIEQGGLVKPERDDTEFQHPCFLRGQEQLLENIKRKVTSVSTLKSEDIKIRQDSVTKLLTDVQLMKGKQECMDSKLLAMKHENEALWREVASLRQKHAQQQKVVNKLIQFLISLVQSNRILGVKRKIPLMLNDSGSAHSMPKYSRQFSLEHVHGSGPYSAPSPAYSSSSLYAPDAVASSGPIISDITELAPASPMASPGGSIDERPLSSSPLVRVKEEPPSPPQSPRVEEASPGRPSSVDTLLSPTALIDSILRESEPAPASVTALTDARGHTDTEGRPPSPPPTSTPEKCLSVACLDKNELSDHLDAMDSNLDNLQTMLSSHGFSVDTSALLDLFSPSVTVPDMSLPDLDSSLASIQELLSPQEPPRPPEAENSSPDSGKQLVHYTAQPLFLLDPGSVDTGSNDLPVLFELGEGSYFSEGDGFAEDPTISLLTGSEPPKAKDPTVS
# How it was run: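 Endogenous transcription factor activity captured via cis-promoter reporter units transfected into HepG2; treatment lasted 24 h. Fluorescence intensity of reporter fragments analysed with bidirectional curve fitting, DMSO baseline.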
# [18] = ATG_SREBP_CIS: Attagene CIS-FACTORIAL HepG2 Assay for human Sterol Regulatory Element Binding (SREBP) (AID 2282962); conditions: HepG2 Attagene cis-factorial SREBP reporter, mRNA; actives raise or lower the signal
# How it was run: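 Endogenous SREBP activity read as cis-element-driven reporter transcript in transiently transfected HepG2, 24 h post-dosing; quantified via RT-PCR plus capillary electrophoresis of fluorescent fragments. Gain or loss of signal fitted relative to DMSO baseline.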
smiles,measurement,setting,value
Cc1ccccc1[N+](=O)[O-],outcome,[1],inactive
same,outcome,[2],inactive
same,outcome,[3],inactive
same,outcome,[4],inactive
same,outcome,[5],inactive
same,outcome,[6],inactive
same,outcome,[7],inactive
same,outcome,[8],inactive
same,outcome,[9],inactive
same,outcome,[10],inactive
same,outcome,[11],inactive
same,outcome,[12],inactive
same,outcome,[13],inactive
same,outcome,[14],inactive
same,outcome,[15],inactive
same,outcome,[16],inactive
CCCCCCOC(=O)c1ccccc1C(=O)OCCCCCC,outcome,[1],inactive
same,outcome,[2],inactive
same,outcome,[3],inactive
same,outcome,[4],inactive
same,outcome,[5],inactive
same,outcome,[6],inactive
same,outcome,[17],inactive
same,outcome,[7],inactive
same,outcome,[8],inactive
same,AC50,[9],3.19 µM (active)
same,AC50,[10],2.84 µM (active)
same,outcome,[11],inactive
same,outcome,[12],inactive
same,outcome,[13],inactive
same,outcome,[18],inactive
same,outcome,[14],inactive
same,outcome,[15],inactive
same,outcome,[16],inactive
O=C(NC(=O)c1c(F)cccc1F)Nc1cc(Cl)c(OC(F)(F)C(F)F)c(Cl)c1,outcome,[1],inactive
same,outcome,[2],inactive
same,outcome,[3],inactive
same,outcome,[4],inactive
same,outcome,[5],inactive
same,outcome,[6],inactive
same,outcome,[17],inactive
same,outcome,[7],inactive
same,outcome,[8],inactive
same,outcome,[9],inactive
same,outcome,[10],inactive
same,outcome,[11],inactive
same,outcome,[12],inactive
same,outcome,[13],inactive
same,outcome,[14],inactive
same,outcome,[15],inactive
same,outcome,[16],inactive
CC(C)C(=O)OCC(C)(C)C(OC(=O)C(C)C)C(C)C (stereo unspecified),outcome,[1],inactive
same,outcome,[2],inactive
same,outcome,[3],inactive
same,outcome,[4],inactive
same,outcome,[5],inactive
same,outcome,[6],inactive
same,outcome,[17],inactive
same,outcome,[7],inactive
same,outcome,[8],inactive
same,AC50,[9],26.7 µM (active)
same,outcome,[10],inactive
same,outcome,[11],inactive
same,outcome,[12],inactive
same,outcome,[13],inactive
same,outcome,[18],inactive
same,outcome,[14],inactive
same,outcome,[15],inactive
same,outcome,[16],inactive
COS(=O)(=O)OC,outcome,[1],inactive
same,outcome,[2],inactive
same,outcome,[3],inactive
same,outcome,[4],inactive
same,AC50,[5],26.9 µM (active)
same,outcome,[6],inactive
same,outcome,[17],inactive
same,outcome,[7],inactive
same,outcome,[8],inactive
same,outcome,[9],inactive
same,outcome,[10],inactive
same,outcome,[11],inactive
same,outcome,[12],inactive
same,outcome,[13],inactive
same,outcome,[18],inactive
same,outcome,[14],inactive
same,outcome,[15],inactive
same,outcome,[16],inactive
O=C(NC(=O)c1cc(F)c(F)cc1Cl)Nc1cc(F)ccc1N1CCC(C(=O)O)CC1,outcome,[1],inactive
same,outcome,[2],inactive
same,outcome,[3],inactive
same,outcome,[4],inactive
same,outcome,[5],inactive
same,outcome,[6],inactive
same,outcome,[17],inactive
same,outcome,[7],inactive
same,outcome,[8],inactive
same,AC50,[9],4.65 µM (active)
same,outcome,[10],inactive
same,outcome,[11],inactive
same,outcome,[12],inactive
same,outcome,[13],inactive
same,outcome,[14],inactive
same,outcome,[15],inactive
same,outcome,[16],inactive
ClC1=C(Cl)[C@]2(Cl)[C@@H]3[C@H]4C[C@H]([C@@H]5O[C@H]45)[C@@H]3[C@@]1(Cl)C2(Cl)Cl,outcome,[1],inactive
same,outcome,[2],inactive
same,outcome,[3],inactive
same,outcome,[4],inactive
same,outcome,[5],inactive
same,outcome,[6],inactive
same,outcome,[17],inactive
same,outcome,[7],inactive
same,outcome,[8],inactive
same,AC50,[9],1.58 µM (active)
same,outcome,[10],inactive
same,outcome,[11],inactive
same,outcome,[12],inactive
same,outcome,[13],inactive
same,outcome,[14],inactive
same,outcome,[15],inactive
same,AC50,[16],4.74 µM (active)
